# D2 ag-1: human D2 receptor agonism in beta-arrestin assay; P14416; DiscoveRx PathHunter D2 beta-arrestin, luminescence, 90 min; 100% = 57 uM dopamine signal; activation, % (concentration not given with the values); 0.084% of 360,000 active; in the data active means activation above about 40%; inconclusive means between about 15% and that limit
#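 Agonist mode: compounds alone added to overnight-plated D2 PathHunter cells for 90 min at 37 C, with 57 uM final dopamine (EC100) defining full response. Beta-arrestin recruitment detected by chemiluminescent reagent, read after 1 h at ambient temperature.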
# D2 PAM-1: potentiates the human D2 dopamine receptor allosterically | P14416 | DiscoveRx D2 beta-arrestin cells, luminescence, 90 min; 100% = 57 uM dopamine signal | potentiation, % (concentration not given with the values) | 0.23% of 360,000 active | AID 624464; in the data active means potentiation above about 50%; inconclusive means mostly about 30% to 49%
#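 PathHunter beta-arrestin assay in DiscoveRx D2 cells. Compounds were added with an EC20 of dopamine (50 nM final) for 90 min at 37 deg C. Luminescence was read 1 h after detection reagent, with 57 uM dopamine as the EC100 control.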
# D2 ag-2: D2 dopamine receptor (human) agonism; HEK293 T-REx D2 cells, calcium flux agonist mode; activation, % at 2 µM; 0.53% of 340,000 active; AID 485358;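 active means activation over 3 SD above normal in the single-dose calcium agonist read, cut at about 30% in these data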; further: 0% is about no effect
#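 Tetracycline-induced HEK293 T-REx cells with force-coupled D2 receptor, plated overnight at 30 C, loaded with no-wash calcium dye. After a 10 s baseline, compound was pin-added and calcium flux read kinetically for 180 s; calcium rises flagged agonists.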
# D2 PAM-2: D2 dopamine receptor (human) potentiation. AID 485347. 0.34% of 340,000 active. potentiation, % at 10 µM. P14416. HEK293 T-REx D2, calcium flux, EC20 dopamine potentiation;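 active means potentiation over 3 SD above the plate norm, cut at about 30% in these data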; further: 0% is about no effect
#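 Tetracycline-induced HEK293 T-REx cells force-coupled to calcium signalling expressed D2; compounds were pin-added after a 10 s baseline, read kinetically 180 s, then an EC20 dopamine challenge followed with a further 180 s calcium read.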
# D2 antag: antagonists of human D2 dopamine receptor; P14416; AID 485344; 2% of 340,000 active; inhibition, % at 10 µM; HEK293 TREx D2 cells, calcium flux, dopamine EC80; in the data active means inhibition above about 30%; inactive means below that, where a call was filed; further: 0% is about no effect
#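 Overnight-induced (tetracycline, 30 C) HEK293 T-REx cells carrying force-coupled D2 receive a no-wash calcium dye, then compound, then EC80 dopamine at 180 s; signals are read kinetically throughout.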
# D3 arrestin ag: confirmation of human D3 dopamine receptor agonists, beta-arrestin; DiscoveRx D3 beta-arrestin cells, luminescence, 90 min; shares compounds with D2 ag-2; 4% of 2,300 active; Potency, µM (titrated, usually from 76.9 µM), without a hit: at the highest dose activation, most hits filed as activators;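 further: potency means the concentration at half of the fitted maximal effect; 100% = dopamine control response; nearly all actives have a fitted effect of over 70% in size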
# Target sequence (P35462 whole entry, looked up): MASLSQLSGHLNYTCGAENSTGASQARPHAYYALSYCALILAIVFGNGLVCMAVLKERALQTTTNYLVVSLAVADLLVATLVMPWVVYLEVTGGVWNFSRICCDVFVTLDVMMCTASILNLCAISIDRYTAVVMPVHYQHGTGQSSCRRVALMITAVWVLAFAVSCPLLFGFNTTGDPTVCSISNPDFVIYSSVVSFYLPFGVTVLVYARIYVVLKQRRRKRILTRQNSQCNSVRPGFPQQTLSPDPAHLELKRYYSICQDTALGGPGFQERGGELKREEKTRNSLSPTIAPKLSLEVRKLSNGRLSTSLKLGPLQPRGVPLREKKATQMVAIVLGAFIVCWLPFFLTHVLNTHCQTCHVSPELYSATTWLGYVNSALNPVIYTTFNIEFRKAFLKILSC
# D2 ag-3: D2 receptor agonism, beta-arrestin counterscreen. shares compounds with D2 ag-2. DiscoveRx PathHunter D2 beta-arrestin, luminescence, 90 min; response scale: percent relative to full dopamine signal. Potency, µM (top dose mostly 76.9 µM), inactives show at the top dose activation, hits mostly activators. 5.9% of 2,300 active. AID 720507; further: potency means the concentration at half of the fitted maximal effect; % of control where 0% means no effect; nearly all actives have a fitted effect of over 70% in size
# The depositor's hits bear a star; ? = inconclusive; . = no result given. Hits are enriched below; roughly 2.4% of the tested compounds scored in any of these assays. Unless noted, the call rests on the fitted dose curve; in most records, active means well fitted activation curve with a large enough effect; inconclusive means small, poorly fitted or top-dose-only effect; inactive means flat fitted curve, though single readings scatter.
SMILES,D2 ag-1,D2 PAM-1,D2 ag-2,D2 PAM-2,D2 antag,D3 arrestin ag,D2 ag-3
Cc1cc(C)cc(N=c2c([N+](=O)[O-])nn(-c3ccc(Cl)cc3)n2O)c1,12,?,0,2,1,.,.
Cc1nc2sccn2c(=O)c1S(=O)(=O)N1CCN(c2ccc(F)cc2)CC1,-6,-4,0,-4,-11,.,.
CCOC(=O)C1CCN(CC(O)COc2ccc(C(C)(C)CC)cc2)CC1 (stereo not drawn),11,-6,66*,-27,80*,11%,?
O=C(Cn1ccc2ccccc2c1=O)N1CCN(Cc2ccc3c(c2)OCO3)CC1,-4,-4,30*,-9,0,3%,9%
Cc1ccc(O)c(NC(=S)NC(=O)Cc2ccc(Cl)cc2)c1,2,-6,.,.,.,-7%,-2%
C=CCN1C(=O)c2ccc(C(=O)OCC(=O)N3CCN(c4ccccc4)CC3)cc2C1=O,-3,2,0,2,13,.,.
S=C(Nc1ccccc1)N1CCN(c2ccccn2)CC1,-3,-2,45*,-14,16,-5%,4%
Cn1c(=O)oc2cc(S(=O)(=O)NCCN3CCN(c4ccccc4F)CC3)ccc21,1,-8,55*,-24,77*,12%,22%
Cc1cc(Cl)ccc1Oc1ncc(CN2CCN(c3ccccc3)CC2)s1,?,17,65*,-27,84*,?,32µM*
CCOC(=O)N1CCC(N2CCN(c3ccccc3)CC2)CC1,?,9,45*,-11,74*,?,?
COc1ccccc1C(=O)NC(=O)COC(=O)CNC(=O)c1ccc(Cl)cc1Cl,-3,-1,-1,8,2,.,.
CCCc1ccc(OCC(O)CN2CCN(c3ccccn3)CC2)cc1 (stereo not drawn),?,-11,78*,-20,74*,1.3µM*,?
COc1cccc(N2CCN(Cc3nc(N)nc(N4CCCc5ccccc54)n3)CC2)c1,?,5,56*,-25,59*,27%,?
O=C(c1ccc([N+](=O)[O-])cc1)N1CCN(C(=O)c2cccs2)CC1,0,-8,.,-5,.,.,.
COc1ccccc1N1CCN(C(=O)C2CCN(C(=O)c3ccccc3Cl)CC2)CC1,-1,10,1,0,4,.,.
COc1ccc(OCC(=O)N2CCN(C(=O)c3cccc(F)c3)CC2)cc1,-2,-7,-1,-8,-3,.,.
O=C(NCCN1CCN(c2ccccc2)CC1)c1cccc(Cl)c1,-2,-6,46*,-26,70*,?,12%
CCOc1ccc(CCNC(=O)CCCn2c(=O)c3cccn3c3cccnc32)cc1OCC,-2,-2,-2,-2,1,.,.
O=C1CC(=O)Nc2cc(S(=O)(=O)Nc3ccc(Cl)c(C(F)(F)F)c3)ccc2N1,5,6,0,3,10,.,.
CC(=O)Nc1ccc(Oc2ccc(-c3noc(C)n3)cc2)cc1,1,4,0,-14,16,.,.
Cc1cccc(C(=O)NC2CCN(S(=O)(=O)c3ccc(F)cc3)CC2)c1,0,0,-2,-5,-7,.,.
CC1CCc2c(sc3nc(C(C)(C)C)nc(N4CCN(C(=O)CCl)CC4)c23)C1 (stereo not drawn),-1,0,.,.,.,.,.
CCN(Cc1ccccc1)C(=O)C1CCC(CNS(=O)(=O)c2ccc3c(c2)CCCC(=O)N3)CC1 (stereo not drawn),.,.,-1,11,.,.,.
Cc1[nH]nc2c1C(c1cccs1)C1=C(CC(C)(C)CC1=O)N2 (stereo not drawn),-2,3,36*,-6,30*,-1%,-4%
CSc1nc2ccc(NC(=O)c3cccs3)cc2s1,3,-19,.,.,.,.,.
SMILES,D2 ag-1,D2 PAM-1,D2 ag-2,D2 PAM-2,D2 antag,D3 arrestin ag,D2 ag-3
COC(=O)CSc1nnc(COc2ccc3ccccc3c2)o1,5,2,0,9,13,.,.
O=C(Nc1ccccc1N1CCOCC1)c1ccccc1NS(=O)(=O)c1ccc(F)c(F)c1,0,-14,2,6,-3,.,.
Cc1ccccc1NC(=O)COc1coc(CN2CCN(Cc3ccccc3)CC2)cc1=O,1,-13,74*,-34,-4,-32%,-3%
C=CCN1C2CCCC1CC(NC(=S)Nc1ccc(Cl)cc1)C2 (stereo not drawn),0,-17,.,.,.,.,.
C[C@@H]1NC(=O)c2cc([N+](=O)[O-])cc(I)c2OCC[C@@H](C(N)=O)NC(=O)[C@H](CCCCN)NC1=O,-1,-7,0,6,-1,.,.
CC1CC(C)CN(CCCNC(=O)CN2C(=O)CSc3ccc(S(=O)(=O)N4CCOCC4)cc32)C1 (stereo not drawn),2,-24,29,-18,40*,-4%,8%
COc1ccc(-c2nc3n(n2)C(c2ccc(O)cc2)C(C(=O)Nc2cccnc2)=C(C)N3)cc1OC (stereo not drawn),.,.,2,13,.,.,.
COc1ccc(-n2c(N)cc(=O)nc2SCC(=O)N2CCN(c3ccccc3)CC2)cc1,-1,-3,21,-8,1,-12%,-4%
COC(=O)c1ccc(C(c2c(N)n(CC(C)C)c(=O)[nH]c2=O)N2CCN(c3ccccc3)CC2)cc1 (stereo not drawn),1,-3,.,.,.,.,.
O=C(NCCN1CCOCC1)c1ccc2c(c1)N(Cc1ccccc1)C(=O)CS2,0,-9,-1,.,-16,.,.
Cc1cn([C@H]2C[C@H](O)[C@@H](/C=C/C(=O)NCCN3CCOCC3)O2)c(=O)[nH]c1=O,-5,-7,.,.,.,.,.
O=C(c1cccs1)N1CCN(Cc2ccccn2)CC1,-1,-1,78*,-11,52*,?,?
O=C(CCc1nc2ccccc2c(=O)[nH]1)N1CCN(C/C=C/c2ccccc2)CC1,4,-11,19,-31,10,16%,?
CC1(C(=O)NCCC#N)CCN1C(=O)CC(c1ccccc1)c1ccccc1 (stereo not drawn),-1,4,.,.,.,.,.
COCCCNCCCCOc1ccc(C)cc1[N+](=O)[O-],0,-17,.,.,.,.,.
Cc1ccccc1CSc1nnc2[nH]c(=O)cc(-c3ccccc3)n12,.,.,-1,9,.,.,.
O=C(CN1CCN(C(=O)C2CCN(C(=O)/C=C/c3ccccc3)CC2)CC1)Nc1ccc(F)cc1,3,-2,.,.,.,.,.
O=C(COc1ccccc1)NCC(c1ccco1)N1CCN(c2ccccc2)CC1 (stereo not drawn),-1,-4,1,7,-11,1%,12%
O=C(Cc1ccc(Cl)cc1)Nc1ccc2oc(=O)ccc2c1,-2,-3,-2,4,12,.,.
O=C(c1ccc(Br)cc1)c1coc2ccc(O)cc12,1,5,.,.,.,.,.

# Source: PubChem (National Center for Advancing Translational Sciences (NCATS))
